Measured values taken from PubChem BioAssay AID1259343 (VanderVen Lab, College of Veterinary Medicine, Cornell …, 2017).
Screen size: about 6,200 compounds; about 2,900 (47%) were called active. So high a share suggests a set chosen from earlier hits. This is one part of the list. Unmarked numbers belong to inactive results. Cut-off read from the data, not from the text of the source: active = inhibition above about 50%; inactive = the rest.

Assay: Mycobacterium tuberculosis growth inhibition, primary screen (AID 1259343)
Conditions: inhibition: at 10 µM, hits give high values; outcome: 10 uM

Row | SMILES | inhibition
1 | Cc1noc(-c2cccs2)c1C(=O)NCCOc1ccccc1 | -3.83%
2 | Cc1nc(-n2nc(C3CC3)cc2NC(=O)c2ccc(F)cc2)[nH]c(=O)c1C | 101% (active)
3 | CCOc1ccc(Br)c(C=Nc2ccc3oc(=O)ccc3c2)c1O | 81.3% (active)
4 | O=C(NC1CC1)c1ccc(Oc2ccc(Br)cc2)nc1 | 16.1%
5 | CCOC(=O)c1c(C)[nH]c(C(=O)OCC(=O)C23CC4CC(CC(C4)C2)C3)c1C | -59.8%
6 | CCCc1cc(=O)[nH]c(-n2nc(C)cc2NC(=O)CCc2ccc(OC)cc2)n1 | 101% (active)
7 | CCCN(CCC)C(=O)c1nn(-c2ccccn2)c2nccc(-c3cccs3)c12 | 41.7%
8 | CC(C)OCCCNC(=O)Cc1cc(-c2ccc(F)cc2F)on1 | 36.4%
9 | CCCc1cc(=O)[nH]c(-n2nc(C)cc2NC(=O)CCc2ccccc2)n1 | -14.3%
10 | COC(=O)C1=C(C(=O)OC)C2=S(SC(c3ccc(OC)cc3)=C2)S1 (stereo not drawn) | 7.91%
11 | Clc1ccc(C(c2ccc(Cl)cc2)N2CCNCC2)cc1 | 42.8%
12 | Cc1cc(OCc2cccc(Cl)c2)ccc1N | 92.4% (active)
13 | CCC(CNC(=O)/C=C/c1sccc1C)c1ccccc1 (stereo not drawn) | 28.2%
14 | FC(F)(F)c1nnc2n1Nc1nc3ccccc3nc1S2 | 100% (active)
15 | CN(Cc1cccc2cnccc12)S(=O)(=O)NCc1ccccc1 | 20.2%
16 | CC1CCN(C(=S)NC2CC3CCC2C3)CC1 (stereo not drawn) | 67.5% (active)
17 | O=S(=O)(Nc1ccc(Cl)cc1)c1ccc(F)c(F)c1F | 95.7% (active)
18 | c1ccc2[nH]c(CCC3CCCCC3)nc2c1 | -43.3%
19 | COc1ccc(NC(=O)CSc2n[nH]c(C3CC3)n2)cc1 | 78.8% (active)
20 | Cc1cnc(CNC(=O)C2CC2c2ccc(F)c(F)c2)o1 (stereo not drawn) | -29.9%
21 | COc1ccc(OCCCCOc2ccccc2F)cc1 | 57.2% (active)
22 | CC(C)c1ccc(S(=O)(=O)c2ccc(Cl)cc2)cc1 | -10.2%
23 | Cc1ccc(NS(=O)(=O)N2CCCCC2)cc1Cl | 23.6%

Row | SMILES | inhibition
24 | C=CCn1c(-c2ccc(Cl)cc2Cl)csc1=Nc1cccc(O)c1 | -10.5%
25 | FC(F)(F)c1ccc(C2C=C(c3cccs3)Nc3nnnn32)cc1 (stereo not drawn) | 87.3% (active)
26 | Brc1ccc2c(c1)CN(Cc1ccc3c(c1)OCO3)CO2 | 1.53%
27 | COc1ccc(OCCSc2nnc(-c3ccc(OC)c(OC)c3)o2)cc1 | 91.1% (active)
28 | O=C(NN=C1C(=O)c2cccc3cccc1c23)NC1CCCCC1 | -1.18%
29 | CSC(Nc1ccc(Br)cc1)=C(C#N)C#N | 101% (active)
30 | CCCc1cc(NCC2CCCO2)n2nc(C)c(-c3ccccc3)c2n1 (stereo not drawn) | 39.6%
31 | Cc1cccc(CN(CCN2CCOCC2)Cc2ccc(C(O)(c3cccc(F)c3)c3cccc(F)c3)o2)c1 | 17.9%
32 | C=CCN(C(=O)c1ccc(-c2ccc3c(c2)OCCO3)s1)C1CCCCC1 | 45.7%
33 | CC(C)CC(=O)Nc1nnc(C(C)(C)C)s1 | 17.4%
34 | Cc1cc(NC(=O)C2c3ccccc3Oc3ccccc32)n(-c2nc3c(c(=O)[nH]2)CCC3)n1 | -27.3%
35 | FC(F)(F)C1CCCN(c2nsc3ccccc23)C1 (stereo not drawn) | 101% (active)
36 | Cc1nc(COc2ccc3c(-c4ccccc4F)noc3n2)cs1 | 62.8% (active)
37 | O=C1NC(=O)N(C2CCCCC2)C(=O)C1=CC=Cc1ccco1 | 19.5%
38 | O=C(C=Cc1cccs1)NC12CC3CC(CC(C3)C1)C2 | inactive
39 | O=Cc1ccc(-c2ccc(Cl)cc2Cl)[nH]1 | 91.2% (active)
40 | O=c1[nH]c2cc(Cl)ccc2c(O)c1-c1ccc(Oc2ccccc2)cc1 | 17.5%
41 | COc1ccc(NC(=O)Cc2ccccc2F)cc1Cl | 14.2%
42 | Cc1ccc(-c2c(C)nn3c(NCc4cccnc4)cc(C)nc23)cc1 | 30.6%
43 | CC(CCc1ccccc1)NC(=O)c1c(O)nc2sccn2c1=O (stereo not drawn) | 62.6% (active)
44 | COc1ccccc1Oc1cc(Cl)ncn1 | 53.5% (active)
45 | COc1cccc(CN(C)C(=O)c2cc3ccccc3o2)c1OC | 39.1%
46 | O=C(CCCc1cccs1)N1CCN(c2ccccc2O)CC1 | 13%

Row | SMILES | inhibition
47 | CCN=c1scc(-c2ccc(C)c(C)c2)n1N=Cc1ccc2c(c1)OCCO2 | 70.5% (active)
48 | COCCNc1ncnc2c1c(-c1ccccc1)cn2-c1ccc(C)cc1 | 100% (active)
49 | CC1OC(=O)[C@@H](C(C)C)NC(=O)C(C(C)C)OC(=O)[C@H](C(C)C)NC(=O)C(C)OC(=O)[C@@H](C(C)C)NC(=O)C(C(C)C)OC(=O)[C@H](C(C)C)NC(=O)C(C)OC(=O)[C@@H](C(C)C)NC(=O)C(C(C)C)OC(=O)[C@H](C(C)C)NC1=O (stereo partly drawn) | 101% (active)
50 | Cc1cc(=O)[nH]c(-n2nc(C)cc2NC(=O)c2ccccc2C)n1 | 101% (active)
51 | O=C(Cc1cc(-c2cc3ccccc3o2)on1)Nc1ccon1 | 18.9%
52 | Fc1ccccc1Nc1nc(COc2cccc(Cl)c2)cs1 | 75.5% (active)
53 | Cc1[nH]c2ccccc2c1N=Nc1ccc2c(c1)OCO2 | 89.7% (active)
54 | Cc1cccc2cc(C(=O)N3C[C@H]4CC=CC[C@H]4C3)oc12 | 72.4% (active)
55 | Cc1ccc(-c2ccc(=O)n(Cc3ccccc3)n2)cc1 | 24%
56 | O=C(/C=C(\O)c1ccccc1)c1ccccc1O | 100% (active)
57 | O=C(NCCc1ccc(Cl)s1)Nc1ccccn1 | 35.1%
58 | CN(Cc1nc2c(s1)CCCC2)C(=O)c1cc(COc2ccc(-n3cncn3)cc2)on1 | 85.4% (active)
59 | O=c1c2sccc2nc(SCCc2ccccn2)n1-c1ccccc1 | 12.8%
60 | O=C1NC(=S)SC1=Cc1ccc(F)cc1 | 32.6%
61 | Clc1ccc2c(c1)C(N1CCNCC1)=Nc1ccccc1O2 | 81.5% (active)
62 | O=c1c2cc(-c3cccs3)nn2ccn1Cc1nc(-c2ccccc2)no1 | 4.57%
63 | Cc1ccc(S(=O)(=O)CC(=O)Nc2sc3c(c2-c2nc4ccccc4s2)CCN(C)C3)cc1 | -29.9%
64 | CCc1ccc(OCCn2c(CO)nc3ccccc32)cc1 | 34.1%
65 | COc1cccc(OCCCCOc2ccc3ccccc3c2)c1 | 78.5% (active)
66 | Cc1cc(C)n(-c2nc(NC(C)C)nc(NC(C)(C)C)n2)n1 | 101% (active)
67 | O=[N+]([O-])c1ccc2nc(C(F)(F)F)[nH]c2c1 | 102% (active)
68 | COc1cc(NC(=O)c2ccc(N3CCC(C)=N3)cc2)cc(OC)c1 | 71% (active)
